# Reference: PubChem BioAssay (EPA / NIEHS)
# Where “and” joins values, the source holds several entries; their conditions need not be identical. Equal values may be shown once. Records with an inconclusive call do not appear. Calls of active or inactive are those of the source. The calls were made as follows: active = hit-call score of the fitted dose curve at least 0.9, where 1 is the maximum; inconclusive = response in the unintended direction; inactive = score below 0.9.
# Biological target: Nucleoli Translocation, AR (gene 367) (UniProt P10275)
# Test: UPITT_HCI_U2OS_AR_TIF2_Nucleoli_Antagonist: University of Pittsburgh U2OS Androgen Receptor-Transcriptional Intermediary Factor 2 (AR-TIF2) Antagonism High Content Imaging Assay for Nucleoli Translocation (AID 2283997)
# Description: UPITT_AR_TIF2_PPIB is a cell-based, high-content imaging assay that uses U2OS, a human osteosarcoma cell line, expressing a human androgen receptor fused to red fluorescent protein and the coactivator TIF2 fused to green fluorescent protein. UPITT_HCI_U2OS_AR_TIF2_Nucleoli_Antagonist is one of four assay components measured from the UPITT_AR_TIF2_PPIB assay. It is designed to make measurements of red fluorescence localized in the nucleolar region of the cell nucleus as detected with high-content fluorescent imaging.Data from the assay component UPITT_HCI_U2OS_AR_TIF2_Nucleoli_Antagonist was analyzed into 1 assay endpoint. This assay endpoint, UPITT_HCI_U2OS_AR_TIF2_Nucleoli_Antagonist, was analyzed in the positive analysis fitting direction relative to DHT as the baseline of activity. Using a type of binding reporter, measures of receptor for loss-of-signal activity can be used to understand the binding at the pathway-level as it relates to the gene AR.
# Daughter plates containing 2 uL of 10 mM compounds in DMSO were prepared and replicated from the 384-well Library of Pharmacologically Active Compounds (LOPAC) master plates using the Bravo outfitted with a 384-well transfer head. Aluminum adhesive plate seals were applied with an Abgene Seal-IT 100 (Rochester, NY) plate sealer, and the plates were stored at -20 C in a Matrical MatriMinistore (Spokane, WA) automated compound storage and retrieval system. For screening, LOPAC daughter plates were withdrawn from -20C storage, thawed to ambient temperature, centrifuged 1-2 min at 50 g, and the plate seals were removed before the transfer of 98 uL of serum-free tissue culture medium (SFM) into wells using the BioTek Microflo liquid handler (BioTek, Winooski, VT) to generate a 200 uM intermediate stock concentration of library compounds (2.0% DMSO). The diluted compounds were mixed by repeated aspiration and dispensation using a 384-well P30 dispensing head on the Evolution P3 (EP3) liquid handling platform (PerkinElmer, Waltham, MA) and then 5 uL of diluted compounds was transferred to the wells of assay plates. In the LOPAC screen, compounds were individually tested at a final concentration of 20 uM (0.2% DMSO). After the diluted compounds had been transferred from the daughter plates to the primary HCS assay plates, aluminum adhesive plate seals were applied and the diluted daughter plates were stored frozen at -20C. To confirm active compounds identified in the primary screen, we withdrew the LOPAC daughter plates containing the 200 uM intermediate concentration of library compounds (2.0% DMSO) from -20C storage, thawed them to ambient temperature, centrifuged them for 1-2 min at 50 g, and removed the plate seals. A work list was generated to direct the Multiprobe Janus liquid handling platform (PerkinElmer) to cherry pick 75 uL from the wells of the diluted daughter plates that were flagged active in the primary screen and to reformat these into a 384-well plate hit confirmation daughter plate. Five microliters of primary HCS active compounds was then transferred into triplicate wells of assay plates using a 384-well P30 dispensing head on the Evolution P3 (EP3) liquid handling platform (PerkinElmer). […] Daughter plates containing 2 uL of the serially diluted compounds in DMSO were prepared and replicated from the 384-well serial dilution master plates using the Bravo outfitted with a 384-well transfer head. Aluminum adhesive plate seals were applied and plates were stored at -20C. […] The ImageXpress Ultra (IXU) platform (Molecular Devices LLC, Sunnyvale, CA) and The ImageXpress Micro (IXM) platform were used for imaging.
# Sequence of Nucleoli Translocation, AR (gene 367) (P10275 whole entry, looked up): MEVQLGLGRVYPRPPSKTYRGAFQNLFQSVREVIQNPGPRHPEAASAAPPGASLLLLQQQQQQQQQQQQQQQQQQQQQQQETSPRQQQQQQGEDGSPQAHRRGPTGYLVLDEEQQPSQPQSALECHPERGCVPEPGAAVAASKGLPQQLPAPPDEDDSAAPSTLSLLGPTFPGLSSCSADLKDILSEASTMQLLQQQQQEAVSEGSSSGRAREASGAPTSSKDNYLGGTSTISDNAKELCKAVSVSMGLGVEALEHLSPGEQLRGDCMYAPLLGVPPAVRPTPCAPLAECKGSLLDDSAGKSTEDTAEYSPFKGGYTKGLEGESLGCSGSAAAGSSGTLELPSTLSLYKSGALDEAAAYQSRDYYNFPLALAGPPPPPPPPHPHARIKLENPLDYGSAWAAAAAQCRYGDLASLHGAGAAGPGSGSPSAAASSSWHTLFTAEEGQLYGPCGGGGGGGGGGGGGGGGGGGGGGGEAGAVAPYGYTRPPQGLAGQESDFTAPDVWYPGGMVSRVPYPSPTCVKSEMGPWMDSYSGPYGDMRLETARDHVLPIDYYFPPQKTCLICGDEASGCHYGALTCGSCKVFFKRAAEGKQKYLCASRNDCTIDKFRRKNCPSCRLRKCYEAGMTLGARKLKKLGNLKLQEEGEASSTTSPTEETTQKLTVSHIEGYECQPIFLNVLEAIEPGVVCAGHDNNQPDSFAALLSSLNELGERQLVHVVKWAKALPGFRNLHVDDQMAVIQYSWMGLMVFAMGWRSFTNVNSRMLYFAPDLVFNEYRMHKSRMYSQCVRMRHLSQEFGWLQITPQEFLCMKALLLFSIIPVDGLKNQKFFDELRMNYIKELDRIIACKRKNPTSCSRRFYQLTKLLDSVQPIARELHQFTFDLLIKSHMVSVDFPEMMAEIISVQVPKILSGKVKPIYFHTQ
Structure (SMILES),outcome,AC50
CCN(CC)c1ccccc1,inactive,–
CC(C)(C)N(NC(=O)c1ccc(Cl)cc1)C(=O)c1ccccc1,inactive,–
O=P(OCC(Br)CBr)(OCC(Br)CBr)OCC(Br)CBr (centres undefined),inactive,–
c1cc2c3c(cccc3c1)CC2,inactive,–
ClC1=C(Cl)C2(Cl)C3C(Cl)C(Cl)CC3C1(Cl)C2(Cl)Cl (centres undefined),–,11.5 µM (active)
CC1(C)CN=C(NN=C(/C=C/c2ccc(C(F)(F)F)cc2)/C=C/c2ccc(C(F)(F)F)cc2)NC1,–,9.92 µM (active)
ClC(Cl)=C(c1ccc(Cl)cc1)c1ccccc1Cl,–,50 µM (active) and 9.92 µM (active)
CO/N=C(/C(=O)OC)c1ccccc1COc1ccccc1C,inactive,–
CCNc1nc(Cl)nc(NC(C)(C)C)n1,inactive,–
[N-]=[N+]=[N-],inactive,–
CCCCC(CC)COP(=O)(Oc1ccccc1)Oc1ccccc1 (centres undefined),inactive,–
CCCCCCCc1ccc(O)cc1,–,60.7 µM (active)
Clc1ccc(Oc2ccccc2)cc1,inactive,–
CCCCN(CC)C(=O)SCCC,inactive,–
